According to PubChem BioAssay (NCATS):
Records with an inconclusive call do not appear. A call without a number means that no potency is given here. Activity calls are given as the source filed them. Unless noted, calls come from the whole dose curve; as a rule, active = well fitted curve in the direction sought with a large enough effect; inconclusive = small, poorly fitted or top-dose-only effect, or another doubt; inactive = no such curve, though single readings can be large; an effect the other way counts as inactive or inconclusive.

Legend:
[1] = NCATS anti-infectives library activity on HEK293 viability as a counter-qHTS vs the C. elegans viability qHTS (AID 1745854)
Method in brief: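 HEK293 cells, 1500 per well, exposed 24 hr at 37C in 5% CO2 to compounds in a 1:5 titration, up to 41.7 uM final. Viability read as CellTiter-Glo luminescence after 10 min at room temperature.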

[2] = NCATS anti-infectives library activity on the primary C. elegans qHTS viability assay (AID 1745855; calls by dose curve; note: potency is the fitted concentration of half-maximal effect)
Method in brief: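 Viability is taken from GFP fluorescence of PE254-GFP-FLuc C. elegans imaged by laser cytometry over 7 days. Ten L1 worms per well grow at 21 °C on TOP10 E. coli capsules with titrated compound; levamisole marks toxicity.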

[3] = target: Glutathione peroxidase 1 (Homo sapiens) (UniProt P07203); test: Primary qHTS Assay for Inhibitors of Recombinant Selenoprotein Glutathione Peroxidase 1 (GPX1) (AID 1845191); note: nearly all actives have a fitted effect of over 65% in size
Method in brief: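 GR-coupled assay: compounds preincubated 30 min at room temperature with GPX1, then reaction started with CHP; final 10 nM GPX1, 1 mM GSH, 0.5 mM CHP, 0.5 mM NADPH, 100 nM GR, 0.01% BSA, pH 7.5 Tris buffer. NADPH fluorescence (340/450 nm) read at 0 and 15 min.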

[4] = target: Phospholipid hydroperoxide glutathione peroxidase GPX4 (Homo sapiens) (UniProt P36969); test: Primary qHTS Assay for Inhibitors of Recombinant Selenoprotein Glutathione Peroxidase 4 (GPX4) (AID 1845192); note: nearly all actives have a fitted effect of over 65% in size
Method in brief: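 GR-coupled assay: recombinant GPX4 preincubated 30 min with compound at room temperature; final 200 nM GPX4, 1 mM GSH, 0.5 mM cumene hydroperoxide, 0.5 mM NADPH, 100 nM GR, 0.01% BSA, pH 7.5 Tris. NADPH fluorescence (340/450 nm) read at 0 and 15 min.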

[5] = qHTS drug screen for cell cycle checkpoint inhibitors in PARPi-resistant BRCA-mutant ovarian cancer cell lines. (AID 1963452; calls by dose curve); conditions: PEO1/OlaR viability, CellTiter-Glo luminescence, 96 h, stronger effect = lower value
Method in brief: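 PEO1, PEO4 and PEO1/OlaR ovarian cancer cells, 600 per well, exposed 96 h at 37C to a dilution series. Viability read by CellTiter-Glo luminescence, normalized to DMSO and empty wells; activity summarized as Z-AUC.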

[6] = Viability counterscreen for antagonist of constitutive androstane receptor (CAR) against the NCATS DSHEA and TCM libraries (AID 1794837);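 note: compound exposure lasted 24 h before viability reading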
Method in brief: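 Viability was measured by CellTiter-Fluor fluorescence (405/540 nm, 1 hr) in HepG2-CYP2B6-hCAR cells. Cells were co-treated 24 hr with 48 uM CITCO (final), antagonist mode, and test substances.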

[7] = Viability counterscreen for agonist of constitutive androstane receptor (CAR) against the NCATS DSHEA and TCM libraries (AID 1794838)
Method in brief: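 Cell viability, from CellTiter-Fluor fluorescence (405/540 nm), was scored after a 24 h, 37C exposure of HepG2 cells carrying CYP2B6 reporter and hCAR to test substances in presence of 0.75 uM PK11195.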

[8] = target: Nuclear receptor subfamily 1 group I member 3 (Homo sapiens) (UniProt Q14994); test: Primary qHTS for agonist of constitutive androstane receptor (CAR) against the NCATS DSHEA and TCM libraries (AID 1794839);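 note: HepG2 cells expressing human CAR with a CYP2B6 reporter plus PK11195 antagonist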
Method in brief: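 Agonist mode in presence of hCAR antagonist PK11195 (0.75 µM final): test substances, 24 h, 37 °C, on HepG2-CYP2B6-hCAR cells. Same-well readouts: fluorescence viability, then ONE-Glo luminescence; CITCO as reference agonist.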

[9] = HepG2 viability counterscreen (readout 2: ATP content) against the NCATS DSHEA and TCM libraries (AID 1794840);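 note: HepG2 cells exposed to substances for about 24 h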
Method in brief: (§1)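 Readout 1: cellular protease activity, GF-AFC substrate (25 uM final, 30 min, fluorescence 380/510 nm). Readout 2: ATP content by CellTiter-Glo luminescence after 30 min at RT. Both follow ~24 h exposure of HepG2 cells (1,000/well) to substances.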

[10] = HepG2 viability counterscreen (readout 1: protease activity) against the NCATS DSHEA and TCM libraries (AID 1794841);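 note: cells exposed to compounds for about 24 h before the protease read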
Method in brief: as §1

[11] = target: Cytochrome P450 3A4 (Homo sapiens) (UniProt P08684); test: qHTS for inhibitors of CYP3A4 against the NCATS DSHEA and TCM libraries (AID 1919971);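 note: inhibition lowers luminescence from luciferin made by CYP3A4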
Method in brief: (§2)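 Luminescent P450-Glo readout. Enzyme plus pro-luciferin substrate in manufacturer buffer (typically 100 mM KPO4); 15 min RT preincubation; 1x NADPH regenerating system, 30-45 min RT in the dark; detection reagent 30 min.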

[12] = target: Cytochrome P450 2D6 (Homo sapiens) (UniProt P10635); test: qHTS for inhibitors of CYP2D6 against the NCATS DSHEA and TCM libraries (AID 1919972)
Method in brief: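 Steps: enzyme plus luciferin substrate dispensed; test substances pinned; 15 min RT; 1x NADPH regenerating solution added, 30–45 min RT protected from light; detection reagent, 30 min RT; luminescence measured. Minus-enzyme wells as background.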

[13] = target: Cytochrome P450 2C19 (Homo sapiens) (UniProt P33261); test: qHTS for inhibitors of CYP2C19 against the NCATS DSHEA and TCM libraries (AID 1919974);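 note: luminescence from luciferin released by CYP2C19 oxidation of a pro-luciferin substrate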
Method in brief: as §2

[14] = KB-3-1 P-gp reporter qHTS against the NCATS DSHEA and TCM libraries (AID 1919975)
Method in brief: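 Cell viability by CellTiter-Glo luminescence following ~72 h compound exposure (concentration-response). Uses parental, non-P-gp-overexpressing KB-3-1 line, 500 cells/well in DMEM/10% FBS, attached ~4 h before dosing.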

[15] = target: Cytochrome P450 1A2 (Homo sapiens) (UniProt P05177); test: qHTS for inhibitors of CYPIA2 against the NCATS DSHEA and TCM libraries (AID 1919976);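 note: light from luciferin formed by CYP1A2 from a pro-luciferin substrate; series mostly up to about 37 µM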
Method in brief: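 Human CYP1A2 with its pro-luciferin substrate in supplier buffer (typically 100 mM KPO4) was pre-incubated with compounds 15 min at RT. Reaction was started with 1x NADPH regeneration solution and run 30-45 min at RT in the dark, then luminescence was read after P450-Glo detection reagent (30 min RT).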

[16] = qHTS Counterscreen for compound interference against the NCATS DSHEA and TCM libraries (AID 1919978); conditions: firefly luciferase detection reagent interference, luminescence;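 note: compounds preincubated with 1 µM D-luciferin or buffer before detection reagent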
Method in brief: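 With 1 uM D-luciferin or phosphate buffer only, compounds at final 19.5 nM–39.8 uM were incubated for 15 min at room temperature. Luciferase detection reagent was then added, and luminescence was measured after a further 30 min at room temperature.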

[17] = target: Nuclear receptor subfamily 1 group I member 2 (Homo sapiens) (UniProt O75469); test: Dual reporter qHTS for agonist of Pregnane X Receptor (hPXR) against the NCATS DSHEA and TCM libraries: Luminescence readout (AID 1920059)
Method in brief: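 hPXR-Luc HepG2 cells, 2000/well in 5% charcoal-stripped FBS medium, attached 5 h, then exposed 24 h at 37C to compounds. Viability by CellTiter-Fluor, then luciferase luminescence with ONE-Glo.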

[18] = target: Nuclear receptor subfamily 1 group I member 2 (Homo sapiens) (UniProt O75469); test: Dual reporter qHTS for antagonist of Pregnane X Receptor (hPXR) against the NCATS DSHEA and TCM libraries: Luminescence Readout (AID 1920060);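 note: HepG2 cells carrying hPXR luciferase reporter stimulated with rifampicin at 2 µM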
Method in brief: (§3)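 hPXR-Luc HepG2 cells exposed 24 h at 37 C to compounds with 2 uM rifampicin in antagonist mode; luciferase luminescence measured by ONE-Glo, with CellTiter-Fluor viability read beforehand.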

[19] = Dual reporter qHTS for antagonist of Pregnane X Receptor (hPXR) against the NCATS DSHEA and TCM libraries: Fluorescence Readout (AID 1920061)
Method in brief: as §3

Chain of Phospholipid hydroperoxide glutathione peroxidase GPX4 (Homo sapiens) (P36969 whole entry, looked up): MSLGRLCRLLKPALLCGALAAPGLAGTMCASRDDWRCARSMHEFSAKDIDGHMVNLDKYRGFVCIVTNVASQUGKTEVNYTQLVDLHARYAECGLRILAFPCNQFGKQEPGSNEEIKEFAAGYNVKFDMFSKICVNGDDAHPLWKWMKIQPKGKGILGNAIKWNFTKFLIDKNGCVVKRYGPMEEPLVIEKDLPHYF
Chain of Glutathione peroxidase 1 (Homo sapiens) (P07203 whole entry, looked up): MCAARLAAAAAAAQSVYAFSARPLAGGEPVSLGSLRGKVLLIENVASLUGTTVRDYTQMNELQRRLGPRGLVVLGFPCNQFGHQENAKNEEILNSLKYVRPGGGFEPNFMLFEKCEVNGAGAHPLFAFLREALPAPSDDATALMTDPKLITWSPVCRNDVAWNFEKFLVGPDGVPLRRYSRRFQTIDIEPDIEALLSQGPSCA
Chain of Nuclear receptor subfamily 1 group I member 2 (Homo sapiens) (O75469 whole entry, looked up): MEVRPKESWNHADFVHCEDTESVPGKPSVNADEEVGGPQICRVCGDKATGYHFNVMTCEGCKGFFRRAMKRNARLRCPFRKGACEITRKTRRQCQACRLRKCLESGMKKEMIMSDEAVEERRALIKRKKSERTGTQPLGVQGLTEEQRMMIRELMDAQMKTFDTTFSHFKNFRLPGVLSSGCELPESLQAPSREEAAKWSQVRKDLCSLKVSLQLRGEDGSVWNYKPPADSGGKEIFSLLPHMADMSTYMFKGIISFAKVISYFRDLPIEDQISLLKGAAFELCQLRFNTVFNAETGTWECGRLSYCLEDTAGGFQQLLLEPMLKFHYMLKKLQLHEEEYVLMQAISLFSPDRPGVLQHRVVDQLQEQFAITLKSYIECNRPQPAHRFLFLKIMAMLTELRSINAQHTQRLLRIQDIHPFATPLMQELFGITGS
Chain of Cytochrome P450 3A4 (Homo sapiens) (P08684 whole entry, looked up): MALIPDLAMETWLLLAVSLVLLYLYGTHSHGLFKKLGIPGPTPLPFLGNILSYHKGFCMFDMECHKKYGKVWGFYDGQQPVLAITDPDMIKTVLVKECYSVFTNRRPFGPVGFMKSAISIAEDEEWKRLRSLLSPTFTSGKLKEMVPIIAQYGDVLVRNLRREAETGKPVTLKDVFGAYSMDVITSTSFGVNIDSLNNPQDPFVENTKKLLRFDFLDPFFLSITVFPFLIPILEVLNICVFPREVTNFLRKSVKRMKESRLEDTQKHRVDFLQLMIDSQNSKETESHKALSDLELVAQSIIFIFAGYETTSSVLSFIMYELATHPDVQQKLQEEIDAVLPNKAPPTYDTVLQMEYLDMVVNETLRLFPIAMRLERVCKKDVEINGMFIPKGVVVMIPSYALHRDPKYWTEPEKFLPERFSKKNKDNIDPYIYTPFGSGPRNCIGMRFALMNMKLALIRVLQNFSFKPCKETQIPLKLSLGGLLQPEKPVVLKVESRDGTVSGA
Chain of Cytochrome P450 2C19 (Homo sapiens) (P33261 whole entry, looked up): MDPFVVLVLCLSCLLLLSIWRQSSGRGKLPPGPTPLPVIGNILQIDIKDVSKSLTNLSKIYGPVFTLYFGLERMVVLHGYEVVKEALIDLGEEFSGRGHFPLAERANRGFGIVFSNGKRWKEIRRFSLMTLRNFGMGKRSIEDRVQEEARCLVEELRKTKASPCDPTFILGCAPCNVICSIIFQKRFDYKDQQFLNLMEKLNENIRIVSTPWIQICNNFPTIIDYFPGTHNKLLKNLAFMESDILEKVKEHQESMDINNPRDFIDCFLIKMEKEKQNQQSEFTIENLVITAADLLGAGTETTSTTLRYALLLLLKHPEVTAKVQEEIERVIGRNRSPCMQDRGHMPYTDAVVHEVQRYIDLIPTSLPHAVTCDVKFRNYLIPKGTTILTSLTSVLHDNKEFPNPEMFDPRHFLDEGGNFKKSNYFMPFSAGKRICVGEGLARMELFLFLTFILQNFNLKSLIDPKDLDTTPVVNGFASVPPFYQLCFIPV
Chain of Nuclear receptor subfamily 1 group I member 3 (Homo sapiens) (Q14994 whole entry, looked up): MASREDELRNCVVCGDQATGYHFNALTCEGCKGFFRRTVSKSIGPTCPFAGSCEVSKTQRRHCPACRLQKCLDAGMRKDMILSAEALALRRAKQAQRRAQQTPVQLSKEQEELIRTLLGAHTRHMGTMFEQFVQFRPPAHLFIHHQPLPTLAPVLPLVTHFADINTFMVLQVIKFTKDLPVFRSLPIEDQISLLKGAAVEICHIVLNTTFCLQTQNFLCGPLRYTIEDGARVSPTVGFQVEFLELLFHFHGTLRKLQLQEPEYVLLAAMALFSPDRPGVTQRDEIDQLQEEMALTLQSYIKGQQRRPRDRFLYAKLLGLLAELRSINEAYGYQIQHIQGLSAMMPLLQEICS
Chain of Cytochrome P450 2D6 (Homo sapiens) (P10635 whole entry, looked up): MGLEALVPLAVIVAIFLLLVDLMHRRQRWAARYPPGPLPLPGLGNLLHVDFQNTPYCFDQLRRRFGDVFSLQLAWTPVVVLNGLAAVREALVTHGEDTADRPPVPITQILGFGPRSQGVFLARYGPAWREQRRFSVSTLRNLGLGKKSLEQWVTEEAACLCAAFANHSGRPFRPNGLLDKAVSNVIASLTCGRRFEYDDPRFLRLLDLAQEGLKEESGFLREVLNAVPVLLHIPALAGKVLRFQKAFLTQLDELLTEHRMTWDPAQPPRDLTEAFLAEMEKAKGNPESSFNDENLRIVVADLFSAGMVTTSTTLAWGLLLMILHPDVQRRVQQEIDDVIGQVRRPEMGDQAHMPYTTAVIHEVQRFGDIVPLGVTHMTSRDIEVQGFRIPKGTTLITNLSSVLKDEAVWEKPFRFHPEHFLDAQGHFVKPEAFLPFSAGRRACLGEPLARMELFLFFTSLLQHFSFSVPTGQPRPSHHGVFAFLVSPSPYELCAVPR
Chain of Cytochrome P450 1A2 (Homo sapiens) (P05177 whole entry, looked up): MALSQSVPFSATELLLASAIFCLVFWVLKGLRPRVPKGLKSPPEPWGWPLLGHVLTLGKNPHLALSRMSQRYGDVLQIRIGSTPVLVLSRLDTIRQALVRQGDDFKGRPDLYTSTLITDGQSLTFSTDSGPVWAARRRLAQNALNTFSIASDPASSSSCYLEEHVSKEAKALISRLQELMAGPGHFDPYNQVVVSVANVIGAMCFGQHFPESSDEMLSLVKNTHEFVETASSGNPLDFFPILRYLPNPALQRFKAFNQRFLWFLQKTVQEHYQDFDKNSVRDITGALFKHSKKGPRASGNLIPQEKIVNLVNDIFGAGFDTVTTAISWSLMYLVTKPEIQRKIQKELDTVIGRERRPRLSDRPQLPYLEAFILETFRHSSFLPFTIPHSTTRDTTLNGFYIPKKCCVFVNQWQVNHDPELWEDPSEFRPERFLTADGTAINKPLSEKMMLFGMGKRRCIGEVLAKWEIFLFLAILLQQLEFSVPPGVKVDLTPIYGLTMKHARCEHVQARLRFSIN

For `O=c1ccn2c(n1)O[C@H]1[C@H](O)[C@@H](CO)O[C@H]12`, the Potency [1] was “inactive” and the Potency [2] was “inactive”.
For `COC(=O)N[C@H](C(=O)N1CCC[C@H]1C(=O)Nc1ccc([C@@H]2CC[C@@H](c3ccc(NC(=O)[C@@H]4CCCN4C(=O)[C@@H](NC(=O)OC)C(C)C)cc3)N2c2ccc(C(C)(C)C)cc2)cc1)C(C)C`, the Potency [1] was “inactive” and the Potency [3] was “inactive”.
In the case of `Cc1cccc(C)c1N(CC(=O)Nc1ccc(-c2ncon2)cc1)C(=O)C1CCS(=O)(=O)CC1`, the Potency [1] is reported as “inactive” and the Potency [2] is reported as “inactive”.
With `CC(=O)N[C@@H](CC(C)C)C(=O)N[C@@H](CC(C)C)C(=O)N[C@H](C=O)CCCN=C(N)N` the Potency [1] was “inactive” and the Potency [2] was “inactive”.
With `NC(=O)[C@@H]1CC[C@@H]2CN1C(=O)N2OS(=O)(=O)O` the Potency [1] was “inactive”, the Potency [3] was “inactive” and the Potency [4] was “inactive”.
In the case of `COC(=O)c1cc(OC)c2c(c1-c1c(CO)cc(OC)c3c1OCO3)OCO2`, the Potency [1] is reported as “inactive”.
For `O=c1cc(-c2ccc(O)c(-c3c(O)cc(O)c4c(=O)cc(-c5ccc(O)cc5)oc34)c2)oc2cc(O)cc(O)c12`, the Potency [1] was “inactive” and the Potency [2] was “inactive”.
For `O=C(O)CCCN1CCC(O[C@@H](c2ccc(Cl)cc2)c2ccccn2)CC1`, the Potency [1] was “inactive”, the Potency [3] was “inactive” and the Potency [4] was “inactive”.
In the case of `S=C(NCCc1ccccn1)Nc1ccc(Br)cn1`, the Potency [1] is reported as “inactive”.
With `O=C1CCC[C@@H]2[C@@H]3CCC[N@+]4([O-])CCC[C@H](CN12)[C@H]34` the Potency [1] was “inactive”, the Potency [3] was “inactive” and the Potency [4] was “inactive”. The Z-AUC [5] was 1.48 (inactive), the Z-AUC ([5]; measured here: PEO1 parental Z-AUC) was 0.635 and the Z-AUC ([5]; measured here: PEO4 Z-AUC) was 0.881.
With `CCOC(=O)NCCCC(=O)NCCc1ccccc1` the Potency [1] was “inactive” and the Potency [2] was “inactive”.
With `[N-]=[N+]=NCc1cccc(/C(O)=C\C(=O)C(=O)O)c1` the Potency [1] was “inactive” and the Potency [2] was “inactive”.
With `Cn1c(=O)cc(N2CCC[C@@H](N)C2)n(Cc2ccccc2C#N)c1=O` the Potency [1] was “inactive”, the Potency [2] was “inactive” and the Potency [3] was “inactive”. For the same compound, the Potency [4] was “inactive”.
For `C[C@H]1O[C@@H](O[C@H]2CC[C@@]3(C)C(CC[C@]4(C)[C@@H]3C=CC3=C5CC(C)(C)CC[C@]5(CO)[C@H](O)C[C@@]34C)[C@]2(C)CO)[C@H](O)[C@@H](O[C@@H]2O[C@H](CO)[C@@H](O)[C@H](O)[C@@H]2O)[C@H]1O` (stereo not given in full), the Potency [1] was “inactive” and the Potency [2] was “inactive”.
In the case of `C=C[C@@H]1C[C@]1(NC(=O)[C@@H]1C[C@@H](Oc2ncc(OC)c3ccc(Cl)cc23)CN1C(=O)[C@@H](NC(=O)OC(C)(C)C)C(C)(C)C)C(=O)NS(=O)(=O)C1CC1`, the Potency [1] is reported as “inactive”, the Potency [2] is reported as 20.5 µM (active) and the Potency [3] is reported as “inactive”.
With `CCCCCCCCCCCCCCCCOc1nc2ccc(C)cc2c(=O)o1` the Potency [1] was “inactive” and the Potency [3] was “inactive”.
With `COc1ccc2cc1Oc1ccc(cc1)C[C@H]1c3cc(c(OC)cc3CCN1C)Oc1c(O)c(OC)cc3c1[C@H](C2)N(C)CC3` the Potency [1] was “inactive”.
In the case of `O=C(/C=C/c1ccc(O)c(O)c1)O[C@@H]1CC(O)(C(=O)O)C[C@@H](OC(=O)/C=C/c2ccc(O)c(O)c2)C1O` (stereo not given in full), the Potency [1] is reported as “inactive”, the outcome [6] is reported as “inactive” and the outcome [7] is reported as “inactive”. The Potency [8] was “inactive”, the outcome [9] was “inactive” and the outcome [10] was “inactive”. For the same compound, the Potency [11] was “inactive”, the Potency [12] was “inactive” and the Potency [13] was “inactive”. The outcome [14] was “inactive”, the Potency [15] was “inactive” and the max response [16] was 3.46% (inactive). The Potency [17] was “inactive”, the outcome [18] was “inactive” and the outcome [19] was “inactive”.
